Measurements published in PubChem BioAssay (Tox21).
Records with an inconclusive call do not appear. Activity calls are given as the source filed them. Unless noted, the call rests on the fitted dose curve; in most records, active means well fitted curve in the direction sought with a large enough effect in the repeat runs; inconclusive means weak or mixed curves; inactive means no such curve, though single readings can be large; an effect the other way counts as inactive or inconclusive. Positions of bridges follow the written chain, without caps; N, C: chain ends. Non-standard residues stand in square brackets, D forms with d. Residues, ends and D or L forms follow the SMILES beside them. hArg = N=C(N)NCCCC[C@H](N)C(=O)O; Mpa = O=C(O)CCS

Key:
[1] = qHTS assay to identify small molecule HDAC inhibitors - cell viability counter screen (AID 1259365); further: series mostly up to about 92 µM; nearly all actives have a fitted effect of over 50% in size
Outline: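 CellTiter-Glo luminescence (30 min, room temperature) reported viability after a 2 h compound exposure at 37 C. Cells: wild-type HCT-116, 1,500 per well, seeded the night before.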

[2] = qHTS assay to identify small molecule agonists of the sonic hedgehog signaling (Shh) pathway (AID 1259368; calls by dose curve;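 further: NIH/3T3-derived 3T3Gli1-Luc cells carrying a stable Gli1-driven firefly luciferase reporter; series mostly up to about 92 µM; nearly all actives have a fitted effect of over 15% in size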)
Outline: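 NIH/3T3-derived 3T3Gli1-Luc cells with stably integrated Gli1-driven firefly luciferase, 2,000 cells/well, compounds added after 4 hr. Incubated 24 hr at 37C, 5% CO2; luminescence read after 30 min with luciferase reagent at room temperature.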

[3] = qHTS assay to identify small molecule antagonists of the sonic hedgehog signaling (Shh) pathway (AID 1259369; calls by dose curve; further: nearly all actives have a fitted effect of over 45% in size)
Outline: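 NIH/3T3-derived Gli1-Luc reporter cells plated 4 h, dosed with compound, then stimulated with conditioned medium for 24 h at 37 C. Firefly luciferase luminescence read after 30 min with detection reagent at room temperature.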

[4] = qHTS assay to identify small molecule agonists of the androgen receptor (AR) signaling pathway in the presence of an antagonist - cell viability counter screen (AID 1259379);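 further: MDA-kb2 human breast cancer cells carrying an MMTV luciferase reporter; series mostly up to about 92 µM; nearly all actives have a fitted effect of over 25% in size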
Outline: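 MDA-kb2 cells (MMTV-luciferase, AR/GR), 3,000/well, 5 h attachment, then 3.0 µM nilutamide (final) and compounds at 15 concentrations. Viability by CellTiter-Fluor fluorescence after 16 h at 37 °C, 0% CO2, in the reporter wells.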

[5] = qHTS assay to identify small molecule agonists of the estrogen receptor beta (ER-beta) signaling pathway - cell viability counter screen (AID 1259380); further: nearly all actives have a fitted effect of over 30% in size
Outline: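 ER-beta-UAS-bla HEK293T cells in medium with 2% charcoal-stripped FBS, pre-incubated 6 hr, then treated 16 hr at 37C. Cytotoxicity read in the same wells by CellTiter-Glo luminescence after 30 min at room temperature.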

[6] = qHTS assay to identify small molecule antagonists of the estrogen receptor beta (ER-beta) signaling pathway - cell viability counter screen (AID 1259382); further: series mostly up to about 92 µM; nearly all actives have a fitted effect of over 55% in size
Outline: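 ER-beta-UAS-bla HEK293T cells in 2% charcoal-stripped FBS medium, treated with compound plus 1 nM 17-beta-estradiol for 16 h at 37C. Viability read by CellTiter-Glo luminescence after 30 min at room temperature in the same wells.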

[7] = qHTS assay to identify small molecule agonists or antagonists of the thyroid stimulating hormone receptor (TSHR) signaling pathway - wild type cell line counter screen (AID 1259384; calls by dose curve)
Outline: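 Wild-type Hek293 cells, 800/well, 18 h at 37C, then compound with Ro20-1724 for 30 min RT. cAMP by HTRF (cAMP-d2/anti-cAMP cryptate), 1 h RT, fluorescence read. 15 concentrations, triplicates.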

[8] = target: Progesterone receptor (Homo sapiens) (UniProt P06401); assay: qHTS assay to identify small molecule antagonists of the progesterone receptor (PR) signaling pathway (AID 1346795; active means well fitted inhibition curve with a large enough effect in the signal ratio in the repeat runs, not every such curve was filed as active; the % refers to the signal ratio)
Progesterone receptor (Homo sapiens), sequence (P06401 whole entry, looked up): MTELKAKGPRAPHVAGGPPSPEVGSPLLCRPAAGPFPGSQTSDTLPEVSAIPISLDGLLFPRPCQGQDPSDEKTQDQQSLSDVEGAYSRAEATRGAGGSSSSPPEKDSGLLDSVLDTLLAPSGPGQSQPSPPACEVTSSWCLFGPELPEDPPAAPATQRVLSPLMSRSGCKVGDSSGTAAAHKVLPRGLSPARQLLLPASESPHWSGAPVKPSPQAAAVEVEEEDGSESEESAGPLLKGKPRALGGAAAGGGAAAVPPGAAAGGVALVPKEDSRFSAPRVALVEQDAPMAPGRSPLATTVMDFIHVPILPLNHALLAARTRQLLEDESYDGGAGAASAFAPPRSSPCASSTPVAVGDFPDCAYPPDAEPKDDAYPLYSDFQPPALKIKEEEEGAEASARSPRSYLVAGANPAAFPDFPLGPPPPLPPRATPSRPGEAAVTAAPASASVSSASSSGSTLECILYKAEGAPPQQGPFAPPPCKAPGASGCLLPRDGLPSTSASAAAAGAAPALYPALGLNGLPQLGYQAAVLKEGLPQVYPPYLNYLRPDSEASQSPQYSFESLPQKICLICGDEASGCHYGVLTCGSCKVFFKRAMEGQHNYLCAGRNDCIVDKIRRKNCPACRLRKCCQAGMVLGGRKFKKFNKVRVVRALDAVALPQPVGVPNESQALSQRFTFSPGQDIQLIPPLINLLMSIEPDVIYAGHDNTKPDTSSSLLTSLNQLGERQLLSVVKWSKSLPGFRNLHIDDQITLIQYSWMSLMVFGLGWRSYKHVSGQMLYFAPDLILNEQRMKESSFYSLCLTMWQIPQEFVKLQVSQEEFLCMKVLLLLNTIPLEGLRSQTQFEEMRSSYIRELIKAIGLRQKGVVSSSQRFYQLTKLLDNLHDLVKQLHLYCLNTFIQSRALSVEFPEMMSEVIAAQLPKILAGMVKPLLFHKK
Outline: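 Antagonist mode with agonist R5020 at 1 nM final and 16 hr incubation at 37C. Reporter was beta-lactamase driven by UAS in HEK293T (PR-UAS-bla), 2% charcoal-stripped serum; signal from LiveBLAzer FRET substrate, 2 hr at room temperature.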

[9] = qHTS assay to identify small molecule antagonists of the progesterone receptor (PR) signaling pathway - cell viability counter screen (AID 1346798); further: series mostly up to about 92 µM; nearly all actives have a fitted effect of over 50% in size
Outline: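 Cytotoxicity read as CellTiter-Glo luminescence (30 min, room temperature) in the same wells as the beta-lactamase readout. HEK293T PR-UAS-bla cells in charcoal-stripped 2% FBS received compound and R5020, then 16 h at 37C, 5% CO2.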

[10] = qHTS assay to identify small molecule agonists of the progesterone receptor (PR) signaling pathway - cell viability counter screen (AID 1346799; calls by dose curve; further: nearly all actives have a fitted effect of over 45% in size)
Outline: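 Cytotoxicity measured by CellTiter-Glo luminescence (30 min, RT) in the same wells as the PR beta-lactamase agonist read. Those HEK293T cells had 16 h compound treatment at 37 C in 2% charcoal-stripped FBS medium.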

[11] = qHTS assay to identify small molecule agonists of the sonic hedgehog signaling (Shh) pathway - cell viability counter screen (AID 1259366); further: nearly all actives have a fitted effect of over 50% in size
Outline: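 Cytotoxicity counter screen: CellTiter-Fluor reagent added after 23 h compound exposure, then 1 h at 37C and fluorescence read. Cells were 3T3 Gli1-Luc, seeded 2,000 per well and dosed 4 h post-plating.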

[12] = qHTS assay to identify small molecule antagonists of the sonic hedgehog signaling (Shh) pathway - cell viability counter screen (AID 1259367); further: nearly all actives have a fitted effect of over 55% in size
Outline: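 NIH/3T3-derived Gli1-Luc reporter cells, 2,000/well, plated 4 hr before compound addition, then stimulated with conditioned medium for 24 hr at 37C. Viability measured in the same wells by CellTiter-Fluor fluorescence, reagent added at 23 hr for 1 hr.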

[13] = qHTS assay to identify small molecule agonists of the estrogen receptor alpha (ER-alpha) signaling pathway in the presence of an antagonist - cell viability counter screen (AID 1259386);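 further: series mostly up to about 92 µM; cells exposed to compounds for 22 h at 37 °C before the viability read; nearly all actives have a fitted effect of over 30% in size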
Outline: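 Cell viability in VM7Luc4E2 cells (endogenous full-length ER-alpha) measured by CellTiter-Fluor fluorescence in the same wells as the luciferase screen. Cells pre-cultured 5 days in charcoal-stripped serum, then treated 22 h with compounds at 15 concentrations plus 10.0nM ICI-182,780.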

[14] = target: Progesterone receptor (Homo sapiens) (UniProt P06401); assay: qHTS assay to identify small molecule agonists of the progesterone receptor (PR) signaling pathway (AID 1346784; calls by dose curve; further: nearly all actives have a fitted effect of over 30% in size)
Outline: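 Agonist qHTS: compounds pinned onto 3,000 PR-UAS-bla HEK 293T cells per well in charcoal-stripped serum medium, 16hr at 37C, then beta-lactamase activity measured by LiveBLAzer FRET fluorescence after 2 hours at room temperature.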

[15] = target: Androgen receptor (Homo sapiens) (UniProt P10275); assay: qHTS assay to identify small molecule agonists of the androgen receptor (AR) signaling pathway in the presence of an antagonist (AID 1259381; calls by dose curve; further: nearly all actives have a fitted effect of over 15% in size)
Androgen receptor (Homo sapiens), sequence (P10275 whole entry, looked up): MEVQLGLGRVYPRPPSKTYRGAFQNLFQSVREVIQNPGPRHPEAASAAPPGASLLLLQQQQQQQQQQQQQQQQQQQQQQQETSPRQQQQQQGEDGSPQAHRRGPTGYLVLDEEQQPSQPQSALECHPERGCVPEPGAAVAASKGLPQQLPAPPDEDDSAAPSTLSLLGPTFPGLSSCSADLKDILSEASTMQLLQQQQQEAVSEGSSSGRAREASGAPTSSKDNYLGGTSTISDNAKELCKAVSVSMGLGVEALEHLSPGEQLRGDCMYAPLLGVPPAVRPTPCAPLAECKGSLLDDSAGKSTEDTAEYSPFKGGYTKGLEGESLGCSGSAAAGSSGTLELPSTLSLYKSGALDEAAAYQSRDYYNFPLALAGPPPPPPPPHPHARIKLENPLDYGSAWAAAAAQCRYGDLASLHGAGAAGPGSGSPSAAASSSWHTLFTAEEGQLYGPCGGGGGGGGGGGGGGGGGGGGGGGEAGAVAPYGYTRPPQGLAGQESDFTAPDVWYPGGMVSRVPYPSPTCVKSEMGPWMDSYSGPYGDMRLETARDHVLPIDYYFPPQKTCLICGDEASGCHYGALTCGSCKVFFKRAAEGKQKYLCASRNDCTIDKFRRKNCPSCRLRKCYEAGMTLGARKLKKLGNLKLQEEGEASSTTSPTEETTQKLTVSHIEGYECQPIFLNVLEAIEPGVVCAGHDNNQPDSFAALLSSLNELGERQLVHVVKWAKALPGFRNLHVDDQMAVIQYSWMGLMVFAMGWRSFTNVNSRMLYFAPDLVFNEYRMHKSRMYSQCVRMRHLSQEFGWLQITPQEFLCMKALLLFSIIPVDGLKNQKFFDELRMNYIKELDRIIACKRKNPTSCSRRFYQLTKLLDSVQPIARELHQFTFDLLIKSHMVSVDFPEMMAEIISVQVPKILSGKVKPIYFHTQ
Outline: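 MDA-kb2 cells carrying MMTV-luciferase (AR/GR responsive), 3,000 cells/well, co-treated with 3.0 uM nilutamide final. Compounds at 15 concentrations, 16 hr at 37C without CO2. Luciferase luminescence read after 30 min with ONE-Glo.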

[16] = target: Estrogen receptor (Homo sapiens) (UniProt P03372); assay: qHTS assay to identify small molecule agonists of the estrogen receptor alpha (ER-alpha) signaling pathway in the presence of an antagonist (AID 1259383; calls by dose curve; further: top concentration of the series differs between compounds; nearly all actives have a fitted effect of over 15% in size)
Estrogen receptor (Homo sapiens), sequence (P03372 whole entry, looked up): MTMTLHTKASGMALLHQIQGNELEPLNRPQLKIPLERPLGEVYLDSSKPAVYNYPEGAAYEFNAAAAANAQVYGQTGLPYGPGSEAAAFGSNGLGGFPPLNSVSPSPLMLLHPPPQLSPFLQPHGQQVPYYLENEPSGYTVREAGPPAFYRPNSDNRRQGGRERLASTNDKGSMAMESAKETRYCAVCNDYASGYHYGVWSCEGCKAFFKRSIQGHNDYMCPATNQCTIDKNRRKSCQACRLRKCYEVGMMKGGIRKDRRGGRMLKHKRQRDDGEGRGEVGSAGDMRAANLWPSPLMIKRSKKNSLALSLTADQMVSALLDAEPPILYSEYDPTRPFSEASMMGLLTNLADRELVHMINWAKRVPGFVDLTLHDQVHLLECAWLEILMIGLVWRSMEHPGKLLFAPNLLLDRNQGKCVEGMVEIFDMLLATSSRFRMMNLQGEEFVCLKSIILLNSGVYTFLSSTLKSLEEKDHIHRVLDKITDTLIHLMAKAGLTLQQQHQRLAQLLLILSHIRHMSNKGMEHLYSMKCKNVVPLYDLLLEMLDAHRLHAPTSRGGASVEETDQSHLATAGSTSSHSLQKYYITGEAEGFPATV
Outline: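 VM7Luc4E2 cells express endogenous full-length ER-alpha with an ERE-luciferase reporter and were hormone-deprived for 5 days. Compounds at 15 concentrations were added with 10.0nM ICI-182,780 for 22hr at 37C. Luminescence was read with ONE-Glo.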

[17] = target: Thyrotropin receptor (Homo sapiens) (UniProt P16473); assay: qHTS assay to identify small molecule antagonists of the thyroid stimulating hormone receptor (TSHR) signaling pathway (AID 1259385; calls by dose curve; further: nearly all actives have a fitted effect of over 20% in size)
Thyrotropin receptor (Homo sapiens), sequence (P16473 whole entry, looked up): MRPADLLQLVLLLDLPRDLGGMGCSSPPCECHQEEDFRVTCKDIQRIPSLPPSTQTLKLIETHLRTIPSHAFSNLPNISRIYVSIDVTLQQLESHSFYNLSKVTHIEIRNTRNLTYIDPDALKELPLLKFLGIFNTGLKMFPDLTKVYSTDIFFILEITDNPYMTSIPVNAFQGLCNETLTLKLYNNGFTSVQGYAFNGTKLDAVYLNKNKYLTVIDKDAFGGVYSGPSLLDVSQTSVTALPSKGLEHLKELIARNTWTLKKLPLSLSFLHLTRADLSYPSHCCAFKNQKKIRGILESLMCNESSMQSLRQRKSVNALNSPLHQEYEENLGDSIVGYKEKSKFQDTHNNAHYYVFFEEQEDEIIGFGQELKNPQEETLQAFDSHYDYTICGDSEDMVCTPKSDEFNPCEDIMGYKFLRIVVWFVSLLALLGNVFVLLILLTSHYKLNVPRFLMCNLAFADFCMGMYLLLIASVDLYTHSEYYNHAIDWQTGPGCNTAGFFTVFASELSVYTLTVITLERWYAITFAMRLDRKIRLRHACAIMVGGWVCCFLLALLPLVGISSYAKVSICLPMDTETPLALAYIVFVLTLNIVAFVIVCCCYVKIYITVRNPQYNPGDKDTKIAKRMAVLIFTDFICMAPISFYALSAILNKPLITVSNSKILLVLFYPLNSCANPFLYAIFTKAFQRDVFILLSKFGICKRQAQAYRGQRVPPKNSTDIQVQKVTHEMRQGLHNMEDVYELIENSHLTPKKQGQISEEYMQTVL
Outline: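 TSHR-HEK293 cells (800/well) plated 18 h, then compounds with Ro20-1724 and TSH at 1.5 ng/mL final, 30 min at room temperature. cAMP quantified by HTRF (cAMP-d2/anti-cAMP-cryptate, 1 h); 15 concentrations in triplicate.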

[18] = target: Estrogen receptor beta (Homo sapiens) (UniProt Q92731); assay: qHTS assay to identify small molecule agonists of the estrogen receptor beta (ER-beta) signaling pathway (AID 1259377; active means well fitted activation curve with a large enough effect in the signal ratio in the repeat runs, not every such curve was filed as active; the % refers to the signal ratio)
Estrogen receptor beta (Homo sapiens), sequence (Q92731 whole entry, looked up): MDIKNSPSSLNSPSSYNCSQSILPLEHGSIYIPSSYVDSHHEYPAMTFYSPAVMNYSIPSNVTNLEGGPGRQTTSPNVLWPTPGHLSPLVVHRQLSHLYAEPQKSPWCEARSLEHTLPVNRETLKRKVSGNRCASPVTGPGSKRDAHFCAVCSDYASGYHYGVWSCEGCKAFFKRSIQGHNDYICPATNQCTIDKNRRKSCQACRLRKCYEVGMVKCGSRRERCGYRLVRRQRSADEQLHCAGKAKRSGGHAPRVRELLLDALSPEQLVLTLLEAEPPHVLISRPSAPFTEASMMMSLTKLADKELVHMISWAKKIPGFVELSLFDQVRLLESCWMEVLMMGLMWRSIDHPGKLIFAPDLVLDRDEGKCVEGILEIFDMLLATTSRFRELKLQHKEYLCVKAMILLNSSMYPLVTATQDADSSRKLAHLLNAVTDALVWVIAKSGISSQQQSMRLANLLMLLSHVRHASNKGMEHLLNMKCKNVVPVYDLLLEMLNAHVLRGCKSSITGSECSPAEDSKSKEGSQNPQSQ
Outline: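 Ratiometric beta-lactamase FRET read-out came after 2 h substrate loading at room temperature. It followed 16 h compound treatment at 37C of GripTite HEK293T cells carrying a UAS-bla reporter, plated in 2% charcoal-stripped FBS medium.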

[19] = target: Estrogen receptor beta (Homo sapiens) (UniProt Q92731); assay: qHTS assay to identify small molecule antagonists of the estrogen receptor beta (ER-beta) signaling pathway (AID 1259378; active means well fitted inhibition curve with a large enough effect in the signal ratio in the repeat runs, not every such curve was filed as active; the % refers to the signal ratio)
Outline: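 ER-beta-UAS-bla HEK293T cells in 2% charcoal-stripped FBS medium treated with compound plus 1nM final 17-beta-estradiol for 16 hr at 37C. Beta-lactamase reporter read by FRET substrate fluorescence after 2 hours at room temperature.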

Measured: Potency

NC(=O)[C@@H]1CSSCCC(=O)N[C@@H](CCCCN=C(N)N)C(=O)NCC(=O)N[C@@H](CC(=O)O)C(=O)N[C@@H](Cc2c[nH]c3ccccc23)C(=O)N2CCC[C@H]2C(=O)N1 ([Mpa][hArg]GDWPC-NH2; disulfide 1-7)
inactive: [1] | [2] | [3] | [4] | [5] | [6] | [7] | [8] | [9] | [10]

CCc1occc(=O)c1O
not listed: [2] | [15] | [16] | [17] | [18] | [19]
inactive: all other assays above

C/C=C(\C)C(C)=O
not listed: [2] | [7] | [10] | [18] | [19]
inactive: all other assays above

Cc1cc(-c2ccccc2)nnc1NCCN1CCOCC1
not listed: [11] | [15] | [17]
inactive: all other assays above

COc1nc(N)nc2nc[nH]c12
not listed: [12] | [15] | [17]
inactive: all other assays above

COCCc1ccccn1
not listed: [2] | [16] | [18] | [19]
inactive: all other assays above

CN(C)CCCCl
not listed: [2] | [5] | [15] | [17] | [18] | [19]
inactive: all other assays above

COC(=O)c1ccccc1C(=O)O
not listed: [5] | [7] | [15]
inactive: all other assays above

CCC(=O)CC
not listed: [7] | [12] | [14] | [15] | [16] | [17] | [18] | [19]
inactive: all other assays above
